From PubChem BioAssay AID504834 (National Center for Advancing Translational Sciences (NCATS), 2011) come the findings set out here.

Molecules are shown by their SMILES. About 22,000 (6.9%) of roughly 320,000 compounds were called active. Roughly 27% stayed inconclusive and do not appear here. What follows is part of a selection rich in actives, with near analogues and random picks from the rest. Unmarked numbers belong to inactive results. The call rests on the fitted dose curve; in most records, active means well fitted inhibition curve with a large enough effect; inconclusive means small, poorly fitted or top-dose-only effect, or another doubt; inactive means no such curve, though single readings can be large or run the other way.
On the % scale 0 is the no-effect control and ±100 the full control effect; potency means the concentration at half of the fitted maximal effect.

The assay in a line: Primary qHTS for delayed death inhibitors of the malarial parasite plastid, 96 hour incubation. The conditions noted are these: P. falciparum luciferase reporter growth; series mostly up to 28.7 µM; activity change, negative = inhibition: at the top concentration. In a few lines:
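Luminescence readout: decreased luciferase signal marks inhibited growth of reporter-expressing P. falciparum in infected red cells (2% hematocrit, 0.05% parasitemia final), exposed to compound two generations (96 h, 37 C, 5% CO2).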
On the technique in general: In qHTS, concentration-response curves come from the screen itself.
As to `COc1cc2c(cc1OC)/C(=C/C(=O)c1ccc(NC(C)=O)cc1)NCC2`, the “activity change, negative = inhibition” value was 2.38%.

In the case of `COc1cccc(CN(C)CC(=O)Nc2sc3c(c2C#N)CCC3)c1`, the “activity change, negative = inhibition” value is -16.4%.

As to `Cc1ccc(-c2nc(C#N)c(NCCCn3ccnc3)o2)cc1`, the “activity change, negative = inhibition” value is 237%.

On to `CCOC(=O)c1nnn(-c2nc(OC)nc(N(C)C)n2)c1-c1ccccc1`, for which the Potency was 2.33 µM (active).

Consider `COc1ccc(N2C(=O)C(CC(=O)Nc3ccccc3)N(Cc3ccc(OC)c(OC)c3)C2=O)cc1` (stereo not given), for which the “activity change, negative = inhibition” value is 10.9%.

Regarding `CCOC(=O)c1nnn(-c2nonc2OC)c1-c1ccccc1`, the “activity change, negative = inhibition” value was -1.93%.

Consider `CCOC(=O)c1c(CC(C)C)csc1/N=C/C1=C(O)CCCC1=O`, for which the “activity change, negative = inhibition” value was 65.1%.

Turning to `COc1cc(/C=C(/NC(=O)c2ccc(Cl)cc2Cl)C(=O)O)cc(OC)c1OC`, the “activity change, negative = inhibition” value is 486%.

`CCOC(=O)c1ccc(NC(=O)c2nc[nH]c2C(=O)N[C@@H](CCCCNC(=O)OC(C)(C)C)C(=O)OC(C)(C)C)cc1`: the Potency is 5.86 µM (active).

For the compound `C=CCNC(=S)N1CCc2[nH]c3ccccc3c2C1`, the “activity change, negative = inhibition” value was 4.36%.

Take `CCNC(=O)c1cccc(NC(=O)C2CC(=O)N(CCc3ccccc3)C2)c1` (stereo not given): the “activity change, negative = inhibition” value was 9.08%.

Turning to `CC1CCN(C(=S)NC(=O)c2ccccc2Br)CC1`, the “activity change, negative = inhibition” value is -26.7%.

Take `COc1ccc(N(CC(=O)Nc2ccc(C)cc2C)S(=O)(=O)c2ccccc2[N+](=O)[O-])c(OC)c1`: the “activity change, negative = inhibition” value is -0.583%.

`COc1ccccc1N1CCN(C(=O)c2ccc(NC3=NC4CS(=O)(=O)CC4S3)cc2)CC1` (stereo not given): the Potency is 10.4 µM (active).

Take `CCCCNC(=O)C1(O)c2ccccc2NC(=O)N1c1ccc(Cl)cc1` (stereo not given): the “activity change, negative = inhibition” value was 11.4%.

As for `O=C(COC(=O)c1ccc[nH]c1=O)Nc1ccc2c(c1)OC(F)(F)O2`, the “activity change, negative = inhibition” value was 6.84%.

In the case of `CC(=O)Nc1ccc(NC(=O)CCCNC(=O)c2ccc(Cl)cc2)cc1`, the “activity change, negative = inhibition” value is 6.26%.

Take `Cc1cc(C)cc(Oc2nc3c(C)cccn3c(=O)c2/C=C(\C#N)C(=O)NC2CCS(=O)(=O)C2)c1` (stereo not given): the Potency was 11.7 µM (active).

In the case of `COCCNC(=O)c1ccc(Cn2c(SCC(=O)NCC3CCCO3)nc3ccc(Br)cc3c2=O)cc1` (stereo not given), the “activity change, negative = inhibition” value is -0.164%.

For the compound `C=CCNC(=S)NNC(=O)c1ccc(Br)o1`, the “activity change, negative = inhibition” value was 22.2%.

In the case of `COCCOC(=O)C1=C(C)N=c2s/c(=C\c3cccs3)c(=O)n2C1c1cccs1` (stereo not given), the Potency is 8.28 µM (active).

For the compound `Cc1cc(C)cc(NC(=O)CN2C(=O)c3ccccc3C2=O)c1`, the “activity change, negative = inhibition” value is -16.1%.

For the compound `Cn1c2ccccc2c(=O)c2c(=O)n(Cc3ccco3)c(COc3ccccc3)nc21`, the Potency is 7.38 µM (active).

For the compound `Cc1nn(CC(=O)N/N=C/c2ccc(F)cc2)c(C)c1[N+](=O)[O-]`, the “activity change, negative = inhibition” value was 37.4%.

As for `Cc1ccc(/C=N/NC(=O)CN2CCN(Cc3ccccc3)CC2)s1`, the “activity change, negative = inhibition” value is 24.6%.

For the compound `CCOc1ccc(C(C)=O)cc1COC(=O)CN1C(=O)NC2(CCCC2)C1=O`, the Potency is 5.22 µM (active).

As for `Cc1ccc(NC(=O)CCN2C(=O)c3ccccc3C2=O)cc1C`, the “activity change, negative = inhibition” value was 89.9%.

For the compound `CCC(C)N(C(=O)COC(=O)c1nc(Cl)ccc1Cl)C1CCS(=O)(=O)C1` (stereo not given), the “activity change, negative = inhibition” value is 8.59%.

Regarding `Cc1coc2c1c(C)cc1oc(=O)c(CC(=O)NCC(=O)N[C@H](C(=O)O)C(C)C)c(C)c12`, the “activity change, negative = inhibition” value is -0.522%.

For the compound `Cc1cc(C)c(S(=O)(=O)NCC2CCC(C(=O)NCc3ccc4c(c3)OCO4)CC2)c(C)c1` (stereo not given), the “activity change, negative = inhibition” value was -66.7%.

Turning to `COc1ccc(S(=O)(=O)N(C)CC(=O)NCCCN2CCOCC2)cc1Cl`, the “activity change, negative = inhibition” value is 28.2%.

`COc1ccc(C2=NOC(C(=O)NCc3ccco3)C2)cc1OC` (stereo not given): the “activity change, negative = inhibition” value is -4.01%.

Turning to `CC(=O)C1=C(C)NC(=O)NC1c1ccc2c(c1)OCO2` (stereo not given), the “activity change, negative = inhibition” value is 42.1%.

Turning to `Cc1cc(C(=O)NC2CC(C)(C)Cc3c2cnn3-c2ccccc2)n[nH]1` (stereo not given), the “activity change, negative = inhibition” value is -4.15%.

In the case of `C#CCOc1ccc(/C=C2/C(=O)ON=C2C)cc1OCC`, the “activity change, negative = inhibition” value is -7.81%.

With `CC(=O)NCC(=O)NC1CCCc2c1cnn2-c1ccccc1F` (stereo not given), the “activity change, negative = inhibition” value was -6.37%.

Regarding `CCOc1cccc2cc(C(=O)OCC(=O)Nc3c(C)cccc3CC)c(=O)oc12`, the “activity change, negative = inhibition” value is 5.09%.

In the case of `CN(CC(=O)Nc1ccc(Cl)cc1)C(=O)c1ccc(COc2ccccc2)cc1`, the “activity change, negative = inhibition” value is 7.05%.

As for `O=C(NNc1ccccc1Cl)C(O)(c1cccc(C(F)(F)F)c1)c1cccc(C(F)(F)F)c1`, the Potency was 2.62 µM (active).

For the compound `COc1ccccc1CNC(=O)COC(=O)CNS(=O)(=O)c1ccc(NC(C)=O)cc1`, the “activity change, negative = inhibition” value is -14.5%.

Turning to `O=C(COc1ccc(S(=O)(=O)N2CCOCC2)cc1Cl)N1CCOCC1`, the “activity change, negative = inhibition” value was -9.66%.

Regarding `Cn1ccc(NC(=O)Nc2ccc(Cl)cc2)n1`, the “activity change, negative = inhibition” value is 61.5%.

On to `CC1(C(=O)O)CCC(C(=O)Nc2ccc(Cl)c(Cl)c2)C1(C)C` (stereo not given), for which the Potency was 10.4 µM (active).

As to `CN1C(=O)[C@H]2[C@@H](C3CC3)N3C(=O)CN(Cc4ccccc4)C(=O)[C@@]3(C)[C@H]2C1=O`, the “activity change, negative = inhibition” value is 2.3%.

As to `CC(=O)Nc1ccc(NC(=O)CC2CCCC2)cc1`, the “activity change, negative = inhibition” value was 58.4%.

In the case of `O=[N+]([O-])c1ccc(N2CCN(CC(O)COc3ccccc3)CC2)cc1` (stereo not given), the “activity change, negative = inhibition” value was 17.6%.

Take `CCOC(=O)c1sc(=NC(=O)c2ccc(Br)cc2)n(C)c1C`: the “activity change, negative = inhibition” value was 65.4%.

With `Cn1c(CC2Sc3ccccc3NC2=O)nnc1SCC(=O)c1ccc(Cl)cc1` (stereo not given), the “activity change, negative = inhibition” value is -8.32%.

Regarding `COc1ccc(N2CCN(C(=O)CNC(=O)c3ccc(C(C)(C)C)cc3)CC2)cc1`, the Potency is 4.65 µM (active).

On to `O=C(CN1C(=O)NC2(CCCC2)C1=O)OCCOc1ccc(F)cc1`, for which the “activity change, negative = inhibition” value is 52.9%.
